{"source": "paper PMC10668032", "about": "“Altered binding affinity of SIX1-Q177R correlates with enhanced WNT5A and WNT pathway effector expression in Wilms tumor”", "note": "The full ranking holds about 33,000 sequences; the median of “e-score” is about -0.053, and the highest 2% start at about 0.38. The sample as a whole holds a higher share of the highest values than the screen did.", "data": [{"target": "T1, SIX1 homeodomain (reference allele) (human, UniProt Q15475 108-198)", "T1 sequence": "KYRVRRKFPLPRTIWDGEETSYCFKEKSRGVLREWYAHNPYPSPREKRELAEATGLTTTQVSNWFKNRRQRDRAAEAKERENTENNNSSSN", "experiment": "universal protein binding microarray; Universal all-10-mer PBM (8x60K, AMADID 030236), 300 nM GST-tagged protein, Alexa Fluor 488 anti-GST; buffer, salt, pH and temperature not stated (as in Berger); high values mean tight binding", "settings": "protein: ivt; tags: N-terminal GST; dsDNA, one strand shown", "summary_of_the_method": "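Homeodomains fused to GST were made by in vitro transcription/translation and measured by anti-GST western blot with a recombinant GST standard curve. At 300 nM final concentration, they were applied in duplicate to universal 'all 10-mer' protein binding microarrays (8×60K format).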", "units": {"binding signal": "E-score"}, "values": [{"sequence": "AGGTATGG", "binding signal": "0.177 ± 0.0177"}, {"sequence": "ACTTGTAT", "binding signal": "0.246 ± 0.0178"}, {"sequence": "CGTATAAC", "binding signal": "0.204 ± 0.0505"}, {"sequence": "CCCGGGTC", "binding signal": "0.288 ± 0.0806"}, {"sequence": "AATATCCT", "binding signal": "0.282 ± 0.0516"}, {"sequence": "ATACGAGG", "binding signal": "0.232 ± 0.0433"}, {"sequence": "ATACGTAG", "binding signal": "0.276 ± 0.0521"}, {"sequence": "CCAGGATA", "binding signal": "0.38 ± 0.00746"}, {"sequence": "AATGATAC", "binding signal": "0.467 ± 0.0253"}, {"sequence": "ATACGGAG", "binding signal": "0.193 ± 0.0505"}, {"sequence": "CCCGCGAG", "binding signal": "0.206 ± 0.0166"}, {"sequence": "ATCCTGGG", "binding signal": "0.235 ± 0.00999"}, {"sequence": "AGATATAA", "binding signal": "0.261 ± 0.0786"}, {"sequence": "CTCTGATA", "binding signal": "0.312 ± 0.08"}, {"sequence": "ATACCCCC", "binding signal": "0.454 ± 0.015"}, {"sequence": "TCTCATAA", "binding signal": "0.161 ± 0.0418"}, {"sequence": "ATCGCTGA", "binding signal": "0.226 ± 0.0497"}, {"sequence": "ATGATCCA", "binding signal": "0.391 ± 0.0192"}, {"sequence": "CGTGTATC", "binding signal": "0.404 ± 0.0303"}, {"sequence": "GAGGATAA", "binding signal": "0.278 ± 0.00471"}, {"sequence": "CCATACCC", "binding signal": "0.274 ± 0.0803"}, {"sequence": "GCTATCTA", "binding signal": "0.169 ± 0.00501"}, {"sequence": "ATCCCTGA", "binding signal": "0.272 ± 0.0262"}, {"sequence": "AAAGGATC", "binding signal": "0.279 ± 0.0681"}, {"sequence": "ACTAATCC", "binding signal": "0.228 ± 0.027"}, {"sequence": "AATATGGA", "binding signal": "0.158 ± 0.0544"}, {"sequence": "ATCCCGTA", "binding signal": "0.342 ± 0.0301"}, {"sequence": "AGATACTC", "binding signal": "0.402 ± 0.0473"}, {"sequence": "CCTATACC", "binding signal": "0.311 ± 0.00556"}, {"sequence": "GATACAAC", "binding signal": "0.305 ± 0.0152"}, {"sequence": "ATACTGTG", "binding signal": "0.226 ± 0.0353"}, {"sequence": "CCTATGTA", "binding signal": "0.156 ± 0.0122"}, {"sequence": "CCCAAGCA", "binding signal": "0.263 ± 0.00886"}, {"sequence": "CAGGGATC", "binding signal": "0.42 ± 0.0412"}, {"sequence": "GACACCTC", "binding signal": "0.3967 ± 0.00186"}, {"sequence": "GGGATAGA", "binding signal": "0.256 ± 0.0216"}, {"sequence": "AAGGGATA", "binding signal": "0.37 ± 0.0084"}, {"sequence": "ACCTATCC", "binding signal": "0.262 ± 0.0365"}, {"sequence": "GGTATGGA", "binding signal": "0.252 ± 0.0421"}, {"sequence": "CTCAATAC", "binding signal": "0.259 ± 0.0252"}, {"sequence": "CGATACAA", "binding signal": "0.288 ± 0.0425"}, {"sequence": "ATACACCG", "binding signal": "0.398 ± 0.0351"}, {"sequence": "ATCATACA", "binding signal": "0.306 ± 0.0152"}, {"sequence": "ACAGTGAT", "binding signal": "0.199 ± 0.0229"}, {"sequence": "CGGTGTGA", "binding signal": "0.204 ± 0.0905"}, {"sequence": "ACACCGCG", "binding signal": "0.283 ± 0.0738"}, {"sequence": "AGTATATA", "binding signal": "0.306 ± 0.0599"}, {"sequence": "AATACGGT", "binding signal": "0.231 ± 0.00828"}, {"sequence": "CTGGATAC", "binding signal": "0.387 ± 0.0256"}, {"sequence": "GGATCAAA", "binding signal": "0.372 ± 0.0497"}, {"sequence": "ATCCAGCA", "binding signal": "0.198 ± 0.0454"}, {"sequence": "CACAATAC", "binding signal": "0.31 ± 0.0105"}, {"sequence": "AGATCGGC", "binding signal": "0.216 ± 0.0174"}, {"sequence": "CAATGATC", "binding signal": "0.31 ± 0.0312"}, {"sequence": "GATCGGTA", "binding signal": "0.3365 ± 0.000728"}, {"sequence": "AGACGGAT", "binding signal": "0.402 ± 0.0158"}, {"sequence": "ATATCTAA", "binding signal": "0.316 ± 0.0663"}, {"sequence": "CTCATCTC", "binding signal": "0.158 ± 0.0133"}, {"sequence": "AGCGATAT", "binding signal": "0.42 ± 0.0465"}, {"sequence": "AGTATCAC", "binding signal": "0.464 ± 0.0196"}, {"sequence": "TATCTACA", "binding signal": "0.167 ± 0.0212"}, {"sequence": "CTGACACC", "binding signal": "0.468 ± 0.0134"}, {"sequence": "ACACCCTG", "binding signal": "0.321 ± 0.0135"}, {"sequence": "CGTCGATC", "binding signal": "0.157 ± 0.105"}, {"sequence": "GATCACGC", "binding signal": "0.317 ± 0.0237"}, {"sequence": "AAACCGAT", "binding signal": "0.184 ± 0.013"}, {"sequence": "CTGTATCA", "binding signal": "0.418 ± 0.0231"}, {"sequence": "ACACCCCA", "binding signal": "0.365 ± 0.0445"}, {"sequence": "GATCAAGA", "binding signal": "0.191 ± 0.0318"}, {"sequence": "GCGGATAA", "binding signal": "0.317 ± 0.0316"}, {"sequence": "AAGGGATT", "binding signal": "0.188 ± 0.061"}, {"sequence": "GGCGGGTA", "binding signal": "0.228 ± 0.0067"}, {"sequence": "AGGTATCA", "binding signal": "0.487 ± 0.00797"}, {"sequence": "ACTATCGC", "binding signal": "0.2364 ± 0.00196"}, {"sequence": "ACTATCCG", "binding signal": "0.35 ± 0.00425"}, {"sequence": "AGCGCGAT", "binding signal": "0.166 ± 0.026"}, {"sequence": "CTACTATC", "binding signal": "0.273 ± 0.0271"}, {"sequence": "GATCACCA", "binding signal": "0.334 ± 0.0295"}, {"sequence": "ATCGCATC", "binding signal": "0.3271 ± 0.00246"}, {"sequence": "AGCCATCG", "binding signal": "0.173 ± 0.0382"}, {"sequence": "GATCCTGC", "binding signal": "0.353 ± 0.0135"}]}]}
